From PubChem BioAssay (Tox21) come the findings set out here.

Inconclusive results are not listed. The source made the active and inactive calls. Unless noted, calls follow the shape of the dose curve; as a rule, active = well fitted curve in the direction sought with a large enough effect in the repeat runs; inconclusive = weak or mixed curves; inactive = no such curve, though single readings can be large; an effect the other way counts as inactive or inconclusive.

Test [1] in a line: qHTS assay to identify aromatase inhibitors - cell viability counter screen (AID 743084).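 Also: cells stimulated with testosterone during compound exposure; nearly all actives have a fitted effect of over 55% in size.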 On the technique in general: In qHTS, concentration-response curves come from the screen itself.
Test [2] is described as follows: qHTS assay to identify small molecule that activate the aryl hydrocarbon receptor (AhR) signaling pathway - cell viability counter screen (AID 743086).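 Also: HepG2 liver cells carrying the AhR DRE luciferase reporter; series mostly up to about 70 µM; nearly all actives have a fitted effect of over 45% in size.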 In outline:
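Cytotoxicity counter screen: CellTiter-Fluor signal (30 min, 37 C) in 4000 HepG2 cells/well carrying the DRE-luciferase reporter, following 24 h compound exposure at 37 C.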

Test [3] concerns the target Peroxisome proliferator-activated receptor gamma (Homo sapiens) (UniProt P37231). Description: qHTS assay to identify small molecule agonists of the peroxisome proliferator-activated receptor gamma (PPARg) signaling pathway (AID 743094; active = well fitted activation curve with a large enough effect in the signal ratio in the repeat runs, not every such curve was filed as active; the % refers to the signal ratio). A digest of the protocol:
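Cells from the PPARg UAS-bla HEK293H line are plated and incubated 5 h at 37C. Compounds in DMSO are pinned in and left 17 h at 37C. LiveBLAzer B/G substrate is then added for 1 h at room temperature before fluorescence is measured.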

The target is the same in test [4]. Put plainly: qHTS assay to identify small molecule antagonists of the peroxisome proliferator-activated receptor gamma (PPARg) signaling pathway (AID 743191; calls by dose curve; also: series mostly up to about 63 µM; nearly all actives have a fitted effect of over 30% in size). A digest of the protocol: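 Beta-lactamase reporter under UAS control in HEK293H PPARg-bla cells; compound treatment 17 h at 37C. Read-out: fluorescence intensity after 1 h room-temperature incubation with LiveBLAzer B/G FRET substrate.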

Test [5] is described as follows: qHTS assay to identify small molecule antagonists of the peroxisome proliferator-activated receptor gamma (PPARg) signaling pathway - cell viability counter screen (AID 743194). Also: nearly all actives have a fitted effect of over 55% in size. The settings on record: Potency: co-treated with 50 nM rosiglitazone. A digest of the protocol: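 Viability was measured as CellTiter-Glo luminescence in GeneBLAzer PPARg UAS-bla HEK293H cells. These cells had been exposed 17 h at 37 C to compounds together with rosiglitazone at 50 nM final, with the beta-lactamase readout taken in the same wells.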

Test [6] can be described thus: qHTS assay for small molecule agonists of the antioxidant response element (ARE) signaling pathway - cell viability counter screen (AID 743203; calls by dose curve; also: nearly all actives have a fitted effect of over 55% in size). A digest of the protocol:
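Cytotoxicity was tested in parallel with the ARE reporter screen. ARE-bla HepG2 cells were exposed to compounds for 16 hrs, and viability was taken from CellTiter-Glo luminescence.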

Test [7] can be described thus: qHTS assay for small molecule activators of the heat shock response signaling pathway - cell viability counter screen (AID 743209). Also: nearly all actives have a fitted effect of over 50% in size. Also: potency is read from the fitted curve at half-maximal effect. In outline: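 Cytotoxicity counter screen run in parallel with the HSE beta-lactamase reporter, using the same wells. HeLa HSE-bla cells received compound for 5 h at 37 C; ATP-based CellTiter-Glo luminescence was measured after 30 min at room temperature.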

Test [8] can be described thus: qHTS assay for small molecule activators of the heat shock response signaling pathway (AID 743210; active = well fitted activation curve with a large enough effect in the signal ratio in the repeat runs, with a control signal flat, not every such curve was filed as active; the % refers to the signal ratio; also: series mostly up to about 63 µM). In outline: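 Compound exposure lasted 5 h at 37 C in HeLa cells carrying a heat-shock-element-driven beta-lactamase reporter. Read-out: fluorescence intensity after 2.5 h room-temperature loading with LiveBLAzer B/G FRET substrate.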
A short description of test [9]: qHTS assay to identify small molecule agonists of the peroxisome proliferator-activated receptor delta (PPARd) signaling pathway - cell viability counter screen (AID 743211). Also: nearly all actives have a fitted effect of over 55% in size. In outline:
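Counter screen for cytotoxicity run in parallel with the PPARd reporter screen. Beta-lactamase reporter HEK293H cells exposed to compounds 17 h; ATP-based CellTiter-Glo luminescence quantified viability.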

The target of test [10] is Peroxisome proliferator-activated receptor delta (Homo sapiens) (UniProt Q03181). Put plainly: qHTS assay to identify small molecule agonists of the peroxisome proliferator-activated receptor delta (PPARd) signaling pathway (AID 743212; calls by dose curve). In outline: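 Beta-lactamase reporter readout: a ratiometric FRET signal from the LiveBLAzer substrate after 2 h at room temperature. Compound exposure at 37 °C in PPARδ-bla HEK293H cells driven by an upstream activator sequence.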
Sequence of Peroxisome proliferator-activated receptor delta (Homo sapiens) (Q03181 whole entry, looked up): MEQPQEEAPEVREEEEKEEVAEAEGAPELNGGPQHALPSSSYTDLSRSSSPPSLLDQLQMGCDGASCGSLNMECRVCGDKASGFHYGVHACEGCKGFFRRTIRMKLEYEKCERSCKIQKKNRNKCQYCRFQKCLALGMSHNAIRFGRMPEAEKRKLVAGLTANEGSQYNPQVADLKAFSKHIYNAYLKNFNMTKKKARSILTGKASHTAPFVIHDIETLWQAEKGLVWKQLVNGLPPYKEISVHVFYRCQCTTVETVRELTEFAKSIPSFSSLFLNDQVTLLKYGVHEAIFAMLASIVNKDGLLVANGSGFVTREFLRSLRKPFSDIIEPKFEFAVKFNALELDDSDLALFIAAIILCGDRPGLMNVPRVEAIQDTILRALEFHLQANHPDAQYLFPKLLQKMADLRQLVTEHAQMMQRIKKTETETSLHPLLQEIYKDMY

Test [11] in a line: qHTS assay to identify small molecule antagonists of the peroxisome proliferator-activated receptor delta (PPARd) signaling pathway - cell viability counter screen (AID 743213). Also: nearly all actives have a fitted effect of over 50% in size. A digest of the protocol: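 CellTiter-Glo was added to PPARd-bla HEK293H wells following 17 h compound treatment in the presence of 300 nM L165041. Luminescence was recorded after 30 min at room temperature.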

Test [12] can be described thus: qHTS assay to identify small molecule agonists of the farnesoid-X-receptor (FXR) signaling pathway - cell viability counter screen (AID 743218). Also: nearly all actives have a fitted effect of over 45% in size. A digest of the protocol:
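Cells were seeded, left 5 h at 37 C and 5% CO2, then dosed with compound in DMSO for 16 h. After the beta-lactamase FRET read, CellTiter-Glo was added and luminescence measured 30 min later.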

A short description of test [13]: qHTS assay to identify small molecule antagonists of the farnesoid-X-receptor (FXR) signaling pathway - cell viability counter screen (AID 743221; active = well fitted cell-killing curve with a large enough effect in the repeat runs, not every such curve was filed as active; also: nearly all actives have a fitted effect of over 50% in size). A digest of the protocol: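 Multiplexed counter screen: viability of FXR-bla HEK 293T cells under agonist stimulation by chenodeoxycholic acid (50 uM, final) and test compound for 16 h at 37 C, measured by CellTiter-Glo luminescence in the reporter wells.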

Test [14] concerns the target Vitamin D3 receptor (Homo sapiens) (UniProt P11473). Put plainly: qHTS assay to identify small molecule antagonists of the vitamin D receptor (VDR) signaling pathway (AID 743223; active = well fitted inhibition curve with a large enough effect in the signal ratio in the repeat runs, not every such curve was filed as active; the % refers to the signal ratio). A digest of the protocol: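 Cells carrying a VDR-driven beta-lactamase reporter (VDR-bla) were co-treated with compound and 3 nM final 1alpha,25-dihydroxyvitamin D3 for 16 h at 37C; reporter activity was measured as FRET substrate fluorescence after 2 h at room temperature.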

In test [15] the target is Peroxisome proliferator-activated receptor delta (Homo sapiens) (UniProt Q03181). Put plainly: qHTS assay to identify small molecule antagonists of the peroxisome proliferator-activated receptor delta (PPARd) signaling pathway (AID 743215; active = well fitted inhibition curve with a large enough effect in the signal ratio in the repeat runs, not every such curve was filed as active; the % refers to the signal ratio;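 also: cells stimulated with agonist L165041 at 300 nM final during compound exposure; series mostly up to about 62 µM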). A digest of the protocol: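 Cells: HEK293H with a UAS-driven beta-lactamase reporter responsive to PPARd. Compounds were co-added with L165041 (300 nM, final) and incubated 17 h at 37 C before a 2 h room-temperature FRET substrate step and fluorescence reading.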

Test [16] addresses Bile acid receptor (Homo sapiens) (UniProt Q96RI1). Description: qHTS assay to identify small molecule antagonists of the farnesoid-X-receptor (FXR) signaling pathway (AID 743217; active = well fitted inhibition curve with a large enough effect in the signal ratio in the repeat runs, not every such curve was filed as active; the % refers to the signal ratio). In outline:
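Cells carrying a UAS-driven beta-lactamase reporter (GeneBLAzer FXR-UAS-bla HEK 293T) were plated and rested 5 h at 37 °C. Compounds in DMSO were added alongside chenodeoxycholic acid agonist at 50 uM final and left 16 h at 37 °C before FRET substrate readout.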

For test [17] the target is unchanged. Put plainly: qHTS assay to identify small molecule agonists of the farnesoid-X-receptor (FXR) signaling pathway (AID 743220; active = well fitted activation curve with a large enough effect in the signal ratio in the repeat runs, not every such curve was filed as active; the % refers to the signal ratio). A digest of the protocol:
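FXR-UAS-bla HEK 293T cells carrying a UAS-driven beta-lactamase reporter were plated for 5 h at 37C/5% CO2, then exposed to DMSO-dissolved Tox21 10K compounds for 16 h at 37C. A LiveBLAzer B/G FRET substrate was loaded for 2 h at room temperature before fluorescence reading.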

The target of test [18] is Vitamin D3 receptor (Homo sapiens) (UniProt P11473). Description: qHTS assay to identify small molecule agonists of the vitamin D receptor (VDR) signaling pathway (AID 743222; calls by dose curve). In outline:
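Cells carrying a VDR-driven beta-lactamase reporter are seeded at 2,000 per well and rested 4 h. Compounds in DMSO are added for 16 h at 37C, and FRET substrate fluorescence is measured after 2 h at room temperature.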

Test [19] deals with Aryl hydrocarbon receptor (Homo sapiens) (UniProt P35869). Description: qHTS assay to identify small molecule that activate the aryl hydrocarbon receptor (AhR) signaling pathway (AID 743085).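 Also: HG2L7.5c1 human HepG2 liver cells with stably integrated DRE-driven firefly reporter; series mostly up to about 70 µM; nearly all actives have a fitted effect of over 15% in size.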 In outline:
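Compounds were tested in HepG2 hepatocellular carcinoma cells harbouring a stably integrated luciferase gene under control of 20 DREs. Increased reporter signal after 24 h treatment at 37C was taken as AhR activation.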

Test [20] in a line: qHTS assay for small molecule agonists of the antioxidant response element (ARE) signaling pathway (AID 743202; active = well fitted activation curve with a large enough effect in the signal ratio in the repeat runs, not every such curve was filed as active; the % refers to the signal ratio). In outline:
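After 16 hours of compound treatment at 37 C, HepG2 cells with a stably integrated ARE-driven beta-lactamase reporter were loaded 2 hours at room temperature with LiveBLAzer B/G FRET substrate and fluorescence intensity measured.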

Sequence of Bile acid receptor (Homo sapiens) (Q96RI1 whole entry, looked up): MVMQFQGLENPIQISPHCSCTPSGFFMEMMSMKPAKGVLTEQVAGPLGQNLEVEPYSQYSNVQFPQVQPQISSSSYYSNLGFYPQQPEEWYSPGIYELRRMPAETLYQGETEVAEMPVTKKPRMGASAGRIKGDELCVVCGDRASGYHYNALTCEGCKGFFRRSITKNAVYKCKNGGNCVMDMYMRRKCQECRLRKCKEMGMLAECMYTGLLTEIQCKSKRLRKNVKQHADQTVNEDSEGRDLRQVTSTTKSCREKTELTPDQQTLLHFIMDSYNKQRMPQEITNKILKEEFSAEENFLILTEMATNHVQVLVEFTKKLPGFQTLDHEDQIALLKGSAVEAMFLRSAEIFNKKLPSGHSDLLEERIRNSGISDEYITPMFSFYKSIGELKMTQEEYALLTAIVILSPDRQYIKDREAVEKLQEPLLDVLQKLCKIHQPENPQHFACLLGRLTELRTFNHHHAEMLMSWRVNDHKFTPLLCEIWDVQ
Sequence of Vitamin D3 receptor (Homo sapiens) (P11473 whole entry, looked up): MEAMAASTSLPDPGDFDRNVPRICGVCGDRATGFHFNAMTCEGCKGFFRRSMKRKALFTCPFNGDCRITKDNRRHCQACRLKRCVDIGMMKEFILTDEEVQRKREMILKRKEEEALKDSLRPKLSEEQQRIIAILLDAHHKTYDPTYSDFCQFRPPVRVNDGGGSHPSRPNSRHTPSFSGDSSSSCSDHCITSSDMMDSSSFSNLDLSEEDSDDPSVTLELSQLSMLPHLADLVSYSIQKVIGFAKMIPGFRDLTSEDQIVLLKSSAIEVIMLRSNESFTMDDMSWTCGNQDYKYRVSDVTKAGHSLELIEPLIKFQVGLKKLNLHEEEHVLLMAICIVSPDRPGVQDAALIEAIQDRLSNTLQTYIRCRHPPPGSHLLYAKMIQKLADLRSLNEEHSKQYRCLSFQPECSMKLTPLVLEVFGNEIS
Sequence of Peroxisome proliferator-activated receptor gamma (Homo sapiens) (P37231 whole entry, looked up): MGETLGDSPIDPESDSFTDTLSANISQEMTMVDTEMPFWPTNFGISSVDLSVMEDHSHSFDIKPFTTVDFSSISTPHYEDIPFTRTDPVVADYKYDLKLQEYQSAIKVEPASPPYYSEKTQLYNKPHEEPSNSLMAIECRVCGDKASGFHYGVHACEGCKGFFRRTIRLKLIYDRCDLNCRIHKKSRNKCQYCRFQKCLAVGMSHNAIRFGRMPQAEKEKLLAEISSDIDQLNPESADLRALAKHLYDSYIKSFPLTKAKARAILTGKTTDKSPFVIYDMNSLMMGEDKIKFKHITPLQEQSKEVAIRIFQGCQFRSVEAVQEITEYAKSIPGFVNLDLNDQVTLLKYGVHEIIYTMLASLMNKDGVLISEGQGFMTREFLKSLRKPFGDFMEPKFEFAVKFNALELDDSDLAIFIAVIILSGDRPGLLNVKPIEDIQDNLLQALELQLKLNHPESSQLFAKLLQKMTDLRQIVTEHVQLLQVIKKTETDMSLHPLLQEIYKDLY
Sequence of Aryl hydrocarbon receptor (Homo sapiens) (P35869 whole entry, looked up): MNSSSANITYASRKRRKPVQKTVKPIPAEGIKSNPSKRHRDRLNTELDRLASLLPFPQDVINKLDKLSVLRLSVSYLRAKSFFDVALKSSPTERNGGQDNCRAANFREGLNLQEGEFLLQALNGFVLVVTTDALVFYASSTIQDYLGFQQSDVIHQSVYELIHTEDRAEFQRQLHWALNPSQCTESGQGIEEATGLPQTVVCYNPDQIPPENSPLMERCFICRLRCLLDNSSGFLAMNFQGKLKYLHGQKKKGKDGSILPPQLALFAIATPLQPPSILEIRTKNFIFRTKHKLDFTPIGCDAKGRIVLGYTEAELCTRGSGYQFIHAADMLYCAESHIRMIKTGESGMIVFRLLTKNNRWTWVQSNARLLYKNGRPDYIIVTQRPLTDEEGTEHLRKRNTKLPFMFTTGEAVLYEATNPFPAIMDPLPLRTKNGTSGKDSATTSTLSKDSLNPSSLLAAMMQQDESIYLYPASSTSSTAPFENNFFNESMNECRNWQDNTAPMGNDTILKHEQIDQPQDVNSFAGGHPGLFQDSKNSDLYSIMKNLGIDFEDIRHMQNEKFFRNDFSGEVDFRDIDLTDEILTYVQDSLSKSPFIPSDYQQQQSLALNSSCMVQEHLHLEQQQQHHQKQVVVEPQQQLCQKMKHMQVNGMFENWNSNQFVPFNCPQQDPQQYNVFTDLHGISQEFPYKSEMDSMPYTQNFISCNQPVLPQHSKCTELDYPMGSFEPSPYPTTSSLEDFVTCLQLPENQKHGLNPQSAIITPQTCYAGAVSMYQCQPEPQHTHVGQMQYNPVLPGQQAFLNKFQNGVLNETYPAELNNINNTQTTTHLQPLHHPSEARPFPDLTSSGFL

On to `CC(C)(C)OC(=O)c1ncn2c1[C@@H]1CCCN1C(=O)c1c(Br)cccc1-2`, for which the Potency result in test [1], in test [4], in test [5], in test [6], in test [7] and in [9] was “inactive” each time. Also, in test [12], the Potency entry is “inactive”. Besides, the result in test [2], in test [3], in [8], in test [10], in test [11] and in [13] was inactive. Further, the outcome in test [14] was inactive.
As to `CC(C)CC#N`, the Potency result in test [1], in [4], in test [5], in [6], in test [7] and in test [9] was “inactive” each time. For the same compound, the Potency result in [16] and in test [12] was “inactive” in each case. The compound was classed as inactive in test [2], in test [3], in test [8], in [10], in [15] and in test [17]. For the same compound, the outcome in test [13], in test [18] and in test [14] was inactive.
Take `C=CCC1=C(C)[C@@H](OC(=O)[C@@H]2[C@@H](C=C(C)C)C2(C)C)CC1=O`: the Potency result in test [1], in test [19], in test [5] and in test [6] was “inactive” in each case. Besides, the compound was classed as inactive in test [2], in test [11], in test [13] and in test [18]. The Potency in [7] was 49 µM (active).
In the case of `CCCSP(=S)(OCC)Oc1ccc(Cl)cc1Cl` (stereo not given), the Potency entry in test [1], in test [4], in test [5], in test [6], in test [7] and in test [12] was “inactive” each time. Also, the outcome in [2], in test [3], in [8], in [10], in [11] and in test [15] was inactive. Further, the compound was called inactive in test [13], in [18] and in [14].
Regarding `COc1cc(OC)nc(Sc2cccc(Cl)c2C(=O)O)n1`, the Potency result in [1], in test [4], in test [5], in test [20], in [6] and in test [7] was “inactive” each time. For the same compound, the Potency entry in test [9] and in test [12] was “inactive” each time. In addition, the result in test [2], in test [3], in [8], in [11], in [13] and in test [18] was inactive. In addition, the compound was classed as inactive in test [14].
Turning to `COc1cc(OC)nc(NC(=O)NS(=O)(=O)c2ncccc2C(=O)N(C)C)n1`, the Potency result in test [1], in test [4], in test [5], in test [20], in test [6] and in [7] was “inactive” in each case. Besides, the Potency result in test [9] and in test [12] was “inactive” in each case. For the same compound, the compound was called inactive in [2], in test [3], in test [8], in test [10], in [11] and in test [13]. The call in [18] and in test [14] was inactive.
For the compound `O=C(Cc1ccccc1)OCc1ccccc1`, the Potency result in [1], in test [4], in test [5], in test [6], in test [7] and in test [9] was “inactive” in each case. Further, the Potency result in test [16] and in [12] was “inactive” throughout. Further, the outcome in test [2], in test [3], in test [8], in [10], in [11] and in test [15] was inactive. Besides, the call in test [17], in [13], in [18] and in test [14] was inactive.
Turning to `CCCCCCI`, the Potency entry in test [1], in test [4], in [5], in [20], in test [6] and in [7] was “inactive” in each case. In addition, the Potency entry in test [9], in test [16] and in test [12] was “inactive” each time. Further, the compound was classed as inactive in test [2], in test [3], in test [8], in [10], in [11] and in test [17]. The result in test [13] was inactive.
